# Publication PMC8384837, “Expanding the binding specificity for RNA recognition by a PUF domain”
# Numbering of substitutions follows the chain as printed.
# How the values were obtained:
# Test in all cases: yeast three-hybrid, YBZ-1, SC-Leu-His + 0.5 mM 3-AT, 4 days
# Settings in all cases: tags: N-Gal4 AD-HA kept; label: inside an RPR1-promoter hybrid RNA with tandem MS2 sites; ssRNA
# [1] = molecular target: T1, PUM1 PUF domain R6-SWV (Homo sapiens, UniProt Q14671 828-1176, N1043S;Y1044W;Q1047V)
# T1 sequence: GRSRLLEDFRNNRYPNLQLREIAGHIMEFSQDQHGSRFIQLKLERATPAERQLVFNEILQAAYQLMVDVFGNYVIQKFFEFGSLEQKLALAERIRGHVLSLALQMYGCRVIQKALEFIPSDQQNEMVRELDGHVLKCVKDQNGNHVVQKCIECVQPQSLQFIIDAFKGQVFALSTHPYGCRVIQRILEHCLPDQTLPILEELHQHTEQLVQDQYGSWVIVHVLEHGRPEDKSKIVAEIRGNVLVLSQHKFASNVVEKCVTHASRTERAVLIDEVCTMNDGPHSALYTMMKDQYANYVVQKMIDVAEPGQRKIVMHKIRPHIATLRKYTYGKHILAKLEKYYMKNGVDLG
# How it was run: (§1)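 The interaction score is the log change in how often each variant appears, from input to selection. Frequencies came from PCR-amplified, Illumina-sequenced repeat regions of Pumilio-1 PUF domain libraries grown in strain YBZ-1 (LexA–MS2 coat fusion, HIS3 reporter) alongside matching RNA elements. Input plates were SC-Leu and selection plates were SC-Leu-His + 0.5 mM 3-AT, each for four days, and the log2 calculation used a pseudocount of 1 where a variant was absent.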
# [2] = molecular target: T2, PUM1 PUF domain R6-LWA (Homo sapiens, UniProt Q14671 828-1176, N1043L;Y1044W;Q1047A)
# T2 sequence: T1 sequence with S216L, V220A
# How it was run: as §1
# [3] = molecular target: PUM1 PUF domain R5-KAM (Homo sapiens, UniProt Q14671 828-1176, C1007K;R1008A;Q1011M)
# How it was run: as §1
# [4] = molecular target: PUM1 PUF domain R5-WHL (Homo sapiens, UniProt Q14671 828-1176, C1007W;R1008H;Q1011L)
# How it was run: as §1
# [5] = molecular target: PUM1 PUF domain R3-SKL (Homo sapiens, UniProt Q14671 828-1176, C935S;R936K;Q939L)
# How it was run: as §1
# [6] = molecular target: PUM1 PUF domain R3-VRK (Homo sapiens, UniProt Q14671 828-1176, C935V;Q939K)
# How it was run: as §1
# [7] = molecular target: PUM1 PUF domain R3-MCV (Homo sapiens, UniProt Q14671 828-1176, C935M;R936C;Q939V)
# How it was run: as §1
# [8] = molecular target: PUM1 PUF domain R2-LLY (Homo sapiens, UniProt Q14671 828-1176, N899L;Y900L;Q903Y)
# How it was run: as §1
# [9] = molecular target: PUM1 PUF domain R5-GNN (Homo sapiens, UniProt Q14671 828-1176, C1007G;R1008N;Q1011N)
# How it was run: as §1
# [10] = molecular target: PUM1 PUF domain R5-GRW (Homo sapiens, UniProt Q14671 828-1176, C1007G;Q1011W)
# How it was run: as §1
# [11] = molecular target: PUM1 PUF domain R8-PHR (Homo sapiens, UniProt Q14671 828-1176, N1122P;Y1123H;Q1126R)
# How it was run: as §1
# [12] = molecular target: PUM1 PUF domain R1-RAN (Homo sapiens, UniProt Q14671 828-1176, S863R;R864A;Q867N)
# How it was run: as §1
# [13] = molecular target: PUM1 PUF domain R7-MSR (Homo sapiens, UniProt Q14671 828-1176, S1079M;N1080S;E1083R)
# How it was run: as §1
# [14] = molecular target: PUM1 PUF domain R7-RIR (Homo sapiens, UniProt Q14671 828-1176, S1079R;N1080I;E1083R)
# How it was run: as §1
# [15] = molecular target: PUM1 PUF domain R1-KGE (Homo sapiens, UniProt Q14671 828-1176, S863K;R864G;Q867E)
# How it was run: as §1
# [16] = molecular target: PUM1 PUF domain R3-GPY (Homo sapiens, UniProt Q14671 828-1176, C935G;R936P;Q939Y)
# How it was run: as §1
# [17] = molecular target: T3, PUM1 PUF domain R6-WWS (Homo sapiens, UniProt Q14671 828-1176, N1043W;Y1044W;Q1047S)
# T3 sequence: T1 sequence with S216W, V220S
# How it was run: as §1
# [18] = molecular target: T4, PUM1 PUF domain R6-MWG (Homo sapiens, UniProt Q14671 828-1176, N1043M;Y1044W;Q1047G)
# T4 sequence: T1 sequence with S216M, V220G
# How it was run: as §1
# [19] = molecular target: PUM1 PUF domain R4-CRL (Homo sapiens, UniProt Q14671 828-1176, N971C;H972R;Q975L)
# How it was run: as §1
# [20] = molecular target: PUM1 PUF domain R4-NPN (Homo sapiens, UniProt Q14671 828-1176, H972P;Q975N)
# How it was run: as §1
sequence,measurement,setting,value
GGCUAGAACUAGUGGAUCCCCCGGCGCCCGGCGGCUCGAGCCCGGGUAAGUGAAAAUAGUCUGCAUGCCGCCGGGCGCCAUGCCUGCAGGUCGACUCUAGAAAACAUG,binding signal,[1],2.26 log2 enrichment (interaction score)
same,binding signal,[2],3.04 log2 enrichment (interaction score)
GGCUAGAACUAGUGGAUCCCCCGGCGCCCGGCGGCUCGAGCCCGGGUAAGUGUCAAUAGUCUGCAUGCCGCCGGGCGCCAUGCCUGCAGGUCGACUCUAGAAAACAUG,binding signal,[3],3.82 log2 enrichment (interaction score)
same,binding signal,[4],2.9 log2 enrichment (interaction score)
GGCUAGAACUAGUGGAUCCCCCGGCGCCCGGCGGCUCGAGCCCGGGUAAGUGUGAAUAGUCUGCAUGCCGCCGGGCGCCAUGCCUGCAGGUCGACUCUAGAAAACAUG,binding signal,[4],7.53 log2 enrichment (interaction score)
GGCUAGAACUAGUGGAUCCCCCGGCGCCCGGCGGCUCGAGCCCGGGUAAGUGUAAUUAGUCUGCAUGCCGCCGGGCGCCAUGCCUGCAGGUCGACUCUAGAAAACAUG,binding signal,[5],2.84 log2 enrichment (interaction score)
same,binding signal,[6],3.28 log2 enrichment (interaction score)
same,binding signal,[7],1.41 log2 enrichment (interaction score)
GGCUAGAACUAGUGGAUCCCCCGGCGCCCGGCGGCUCGAGCCCGGGUAAGUGUAAAGAGUCUGCAUGCCGCCGGGCGCCAUGCCUGCAGGUCGACUCUAGAAAACAUG,binding signal,[8],2.22 log2 enrichment (interaction score)
GGCUAGAACUAGUGGAUCCCCCGGCGCCCGGCGGCUCGAGCCCGGGUAAGUGUUAAUAGUCUGCAUGCCGCCGGGCGCCAUGCCUGCAGGUCGACUCUAGAAAACAUG,binding signal,[9],3.44 log2 enrichment (interaction score)
same,binding signal,[10],4.05 log2 enrichment (interaction score)
GGCUAGAACUAGUGGAUCCCCCGGCGCCCGGCGGCUCGAGCCCGGGUAAGCGUAAAUAGUCUGCAUGCCGCCGGGCGCCAUGCCUGCAGGUCGACUCUAGAAAACAUG,binding signal,[11],4.58 log2 enrichment (interaction score)
GGCUAGAACUAGUGGAUCCCCCGGCGCCCGGCGGCUCGAGCCCGGGUAAGUGUAAAUCGUCUGCAUGCCGCCGGGCGCCAUGCCUGCAGGUCGACUCUAGAAAACAUG,binding signal,[12],3.89 log2 enrichment (interaction score)
GGCUAGAACUAGUGGAUCCCCCGGCGCCCGGCGGCUCGAGCCCGGGUAAGUUUAAAUAGUCUGCAUGCCGCCGGGCGCCAUGCCUGCAGGUCGACUCUAGAAAACAUG,binding signal,[13],3.5 log2 enrichment (interaction score)
same,binding signal,[14],3.4 log2 enrichment (interaction score)
GGCUAGAACUAGUGGAUCCCCCGGCGCCCGGCGGCUCGAGCCCGGGUAAGUGUAAAUUGUCUGCAUGCCGCCGGGCGCCAUGCCUGCAGGUCGACUCUAGAAAACAUG,binding signal,[15],4.18 log2 enrichment (interaction score)
same,binding signal,[12],3.21 log2 enrichment (interaction score)
GGCUAGAACUAGUGGAUCCCCCGGCGCCCGGCGGCUCGAGCCCGGGUAAGUGUAAAUAGUCUGCAUGCCGCCGGGCGCCAUGCCUGCAGGUCGACUCUAGAAAACAUG,binding signal,[11],4.34 log2 enrichment (interaction score)
same,binding signal,[16],6.77 log2 enrichment (interaction score)
same,binding signal,[1],1.05 log2 enrichment (interaction score)
same,binding signal,[17],3.36 log2 enrichment (interaction score)
same,binding signal,[18],3.83 log2 enrichment (interaction score)
same,binding signal,[19],5.64 log2 enrichment (interaction score)
same,binding signal,[10],2.31 log2 enrichment (interaction score)
same,binding signal,[2],4.92 log2 enrichment (interaction score)
GGCUAGAACUAGUGGAUCCCCCGGCGCCCGGCGGCUCGAGCCCGGGUAAGUGUAUAUAGUCUGCAUGCCGCCGGGCGCCAUGCCUGCAGGUCGACUCUAGAAAACAUG,binding signal,[20],3.56 log2 enrichment (interaction score)
GGCUAGAACUAGUGGAUCCCCCGGCGCCCGGCGGCUCGAGCCCGGGUAAGUGUAAAUGGUCUGCAUGCCGCCGGGCGCCAUGCCUGCAGGUCGACUCUAGAAAACAUG,binding signal,[15],1.9 log2 enrichment (interaction score)
GGCUAGAACUAGUGGAUCCCCCGGCGCCCGGCGGCUCGAGCCCGGGUAAGUGUAAGUAGUCUGCAUGCCGCCGGGCGCCAUGCCUGCAGGUCGACUCUAGAAAACAUG,binding signal,[7],2.64 log2 enrichment (interaction score)
